Screening data: PubChem, several laboratories
Hits are enriched below; roughly 1.7% of the tested compounds scored in any of these assays.
eIF4H inh: human eIF4H binding inhibitors, primary screen, translation initiation inhibitor project, biochemical, uHTS, fluorescence polarization. AID 2012, 2009. eIF4H fluorescence polarization binding assay. actives 0.94% (n = 290,000). inhibition, % at 35 µM. Eukaryotic translation initiation factor 4H (Homo sapiens), Q15056;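 note: calls also rest on retests at 20 µM and on dose response follow-up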
MLLE-PAM2 inh: inhibitors of PABP1 MLLE–PAM2 peptide binding, primary screen, biochemical, fluorescence polarization, FITC-PAM2, GST-MLLE; Polyadenylate-binding protein 1 (Homo sapiens), P11940; inhibition, % at 20 µM; actives 0.36% (n = 360,000); AID 588489, 2011; in the data active = inhibition above about 35%, passing the limit was not always enough;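 note: plate controls were DMSO wells with GST-MLLE for no effect and wells lacking GST-MLLE protein for full effect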
eIF4E 4G PPI: eIF4E–eIF4G protein interaction inhibitors, primary screen, biochemical, uHTS, TR-FRET, eIF4GI fragment; TR-FRET eIF4E-eIF4GI(517-606) binding, 2 h; inhibition, % at 21.7 µM; actives 0.37% (n = 220,000);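 active = inhibition above about 30%, limit read from the data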;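 note: 0% = full FRET control wells and 100% = background wells lacking eIF4GI fragment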
PABP polyA inh: PABP poly(A) RNA binding inhibitors, primary screen, biochemical, fluorescence polarization, uHTS; actives 1% (n = 290,000); Polyadenylate-binding protein 1 (Homo sapiens), P11940; AID 2014, 2009; calls only at 35 µM;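 note: calls also rest on retests at 20 µM and on dose response follow-up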
EBV gp42 inh: Epstein-Barr virus gp42 inhibitors, primary screen, biochemical, uHTS, fluorescence polarization | Fluorescence polarization binding assay, mP read-out | inhibition, % (tested at 21.74 µM) | actives 0.42% (n = 220,000); in the data active = inhibition above about 50%
An asterisk follows results filed as active; i = inactive; ? = inconclusive; nt = not tested or not shown; + = active, no number; [ ] = another dose, or the depositor's remark. Unless noted, the rule behind the calls is not given here.

SMILES | eIF4H inh | MLLE-PAM2 inh | eIF4E 4G PPI | PABP polyA inh | EBV gp42 inh
CC(C)Nc1nc(Nc2ccc(C#N)cc2)c2sccc2n1 | nt | 2 | nt | nt | nt
O=C(O)CCN1C(=O)C(=C2CCCCCC2)SC1=S | -7 | 45* | 5 | i | -19
CCOc1cc2c(C#N)c(N3CCCCC3)nc(N)c2c(N)n1 | 127 | -37 | 1 | i | -21
CCC1Oc2ccccc2N(CC(=O)NCc2ccco2)C1=O (configuration not stated) | -7 | 9 | -1 | i | -22
O=C1C(=Cc2ccc(Br)o2)C(=O)c2ccccc21 | 89* | 23 | 38*[fluorescence artefact?] | + | 65*
COc1ccc(N2CCN(C(=O)COC(=O)CC(NC(N)=O)c3ccc(Cl)cc3)CC2)cc1 (configuration not stated) | nt | 0 | nt | nt | nt
Cc1ccc(CSc2nnc3c(n2)OC2(Nc4ccccc4-3)C(=O)Nc3ccc(F)cc32)cc1 (configuration not stated) | 8 | 16 | 6 | i | 151*
COC(=O)c1cc(C(=O)Nc2ccc(S(=O)(=O)NC(C)(C)C)cc2)cc([N+](=O)[O-])c1 | -11 | 5 | 0 | i | -14
COC(=O)CCCC1=CC2=CC(=O)C(C)(OC(=O)c3cccs3)C(=O)C2=CN1C1CCCCC1 (configuration not stated) | 18 | 16 | 0 | i | -1
COc1ccccc1NC(=O)CC(c1ccc(OC(C)C)cc1)c1ccccc1OC (configuration not stated) | 2 | 3 | 0 | i | 70*
CC(=O)N1CCN(c2ccc(NC(=S)NC(=O)COc3ccc(C(C)(C)C)cc3)cc2)CC1 | 6 | 44* | 17 | i | -14
Cc1cc2cc(CNC(=O)CCC(=O)O)ccc2n1C | 3 | 17 | 1 | i | -18
Cc1ccccc1CSCC(=O)NC(=O)NCc1ccco1 | 55* | 12 | 0 | + | 26
Clc1ccc(CN2CCC(c3nc4ccc(Cl)cc4[nH]3)CC2)cc1 | -2 | -21 | 7 | i | -15
CC(C)c1ccc(O)c(NC(=S)NC(=O)CCc2ccccc2)c1 | 12 | 43* | -1 | i | 3
O=C(CCS(=O)(=O)c1ccc(Cl)cc1)NCCC1=CCCCC1 | -12 | -16 | nt | i | nt
CCCc1cc(=O)oc2c(CN3CCCC3)c(O)ccc12 | 31 | 2 | nt | i | -17
CC(C)(C)c1[nH]nc2c1C(c1cccnc1)C(C#N)=C(N)O2 (configuration not stated) | -5 | 7 | -2 | i | -13
O=C(COC(=O)/C=C/c1ccccc1[N+](=O)[O-])NC(=O)NC1CCCC1 | nt | 2 | nt | nt | nt
CCc1nc2c(OCc3ccccc3C(=O)OC)cccn2c1N(C)C(=O)CC(C)C | nt | 6 | nt | nt | nt
N#CC1=C(N)NC(=S)C(C(N)=O)C1c1ccc([N+](=O)[O-])cc1 (configuration not stated) | 8 | 39* | -8 | i | -4
CN(C1CCCCC1)S(=O)(=O)c1ccc(NC(=S)NC(=O)c2cccs2)cc1 | -6 | 43* | -4 | i | -14
Cc1cc(C)n(CCc2nc(-c3cccs3)cs2)n1 | 2 | 16 | -1 | i | -9
N=C1/C(=C/c2ccc(-c3cccc(C(=O)O)c3)o2)C(=O)N=C2SC=C(c3ccccc3)N12 | 52* | -81 | 80* | + | 67*
Cc1ccc(C(=O)NCCCNCCCNC(=O)c2ccc(C)nc2)cn1 | -2 | 2 | 6 | i | -25
SMILES | eIF4H inh | MLLE-PAM2 inh | eIF4E 4G PPI | PABP polyA inh | EBV gp42 inh
Cc1cccc(NC(=O)c2cc(S(=O)(=O)N3CCCCC3)ccc2Cl)n1 | nt | 6 | nt | nt | nt
COCCCNC(=O)c1ccc2c3c(onc13)-c1ccccc1C2=O | ? | 193 | 1 | ? | 184*
OCCC1CN(Cc2ccon2)CCN1Cc1ccccc1 (configuration not stated) | -1 | 0 | -1 | i | 0
O=S(=O)(c1ccc(N2CCOCC2)nc1)N(Cc1ccccn1)Cc1ccccn1 | 3 | -1 | -2 | i | 5
CCO[C@H]1OC(C(=O)NCc2ccccc2)=C[C@@H](C2CC2)[C@@H]1CCCO | -5 | 0 | -1 | i | -5
CCOC(=O)c1c(-c2ccccc2)csc1NC(=O)CSc1nncs1 | -4 | -2 | 1 | + | -12
CCOC(=O)c1c(NC(=O)CSc2nnnn2-c2ccc(OC)cc2)sc(C)c1C | 1 | 43* | 30* | i | -27
COC(=O)CCCC1=CC2=CC(=O)C(C)(OC(=O)c3cccs3)C(=O)C2=CN1C1CC1 (configuration not stated) | 87* | 19 | -1 | + | -4
O=[N+]([O-])c1ccc(C2Nc3cccc4cccc(c34)N2)cc1 | 97* | 6 | 6 | + | -2
